Bioassay records: PubChem BioAssay, National Center for Advancing Translational Sciences (NCATS)
Hits are enriched below; roughly 3% of the tested compounds scored in any of these assays.
rTrxR1 inhibitor: blocks rat thioredoxin reductase 1; AID 588453; 390,000 tested, 1% active; recombinant rTrxR1, NADPH fluorescence consumption, selenite substrate; Potency, µM (doses to about 114 µM), without a hit: at the top dose activity change, negative = inhibition, usual class: inhibitors; note: % is set by controls: 0 for no effect and ±100 for the full control effect; nearly all actives have a fitted effect of over 65% in size
Target sequence (O89049 whole entry, looked up): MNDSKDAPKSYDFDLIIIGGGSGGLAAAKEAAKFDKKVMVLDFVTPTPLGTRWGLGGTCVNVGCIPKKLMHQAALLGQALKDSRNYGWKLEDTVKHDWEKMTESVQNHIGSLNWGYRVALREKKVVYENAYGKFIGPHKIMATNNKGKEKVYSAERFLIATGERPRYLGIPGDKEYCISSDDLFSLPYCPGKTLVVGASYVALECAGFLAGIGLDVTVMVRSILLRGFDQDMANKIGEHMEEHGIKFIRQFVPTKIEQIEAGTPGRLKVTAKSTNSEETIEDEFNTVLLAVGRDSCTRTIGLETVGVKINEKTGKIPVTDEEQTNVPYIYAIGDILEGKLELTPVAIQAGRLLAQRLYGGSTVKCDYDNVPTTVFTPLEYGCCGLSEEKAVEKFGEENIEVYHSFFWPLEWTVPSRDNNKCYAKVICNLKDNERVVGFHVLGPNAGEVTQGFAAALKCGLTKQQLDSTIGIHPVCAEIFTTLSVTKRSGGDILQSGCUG
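Rat TrxR1 (90 nM in the dispensed reagent) was pre-reduced with 400 uM NADPH for 5 min at room temperature, then incubated with compound for 15 min. After 400 uM selenite was added, NADPH fluorescence (Ex 340/Em 450 nm) was followed for 8 min.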
TrxR1 substrate: is turned over as a substrate by rat TrxR1; purified TrxR1 substrate turnover, NADPH consumption readout; Potency, µM (highest dose often 114 µM), for the others: top-dose activity change, negative = substrate turnover; 390,000 tested, 0.01% active; AID 588456; note: % is set by controls: 0 for no effect and ±100 for the full control effect; nearly all actives have a fitted effect of over 50% in size
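Rat TrxR1, dispensed at 90 nM, was prereduced with 400 uM NADPH (final) for 5 min at ~22 deg C, then incubated with compound 15 min before 400 uM selenite. A first-read NADPH fluorescence drop versus no-compound background flagged substrates.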
GALK inh: blocks human galactokinase activity; Purified GALK, Kinase-Glo residual ATP luminescence; P51570; 270,000 tested, 0.007% active; AID 1868; Potency, µM (doses to about 57.5 µM), inactives show at the top dose activity change, negative = inhibition, usual class: inhibitors; note: % is set by controls: 0 for no effect and ±100 for the full control effect
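Quantitative HTS: GALK 5 nM, ATP 35 uM, galactose 100 uM, 1 h room temperature, then luciferase-based ATP detection.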
A549 viability: A549 cytotoxicity, counter-screen for Nrf2 inhibitors; A549 ARE-Fluc cells, CellTiter-Fluor viability, 18-24 h; Potency, µM (top dose mostly 46 µM), inactives show at the highest dose activity change, negative = cytotoxicity, most hits filed as inhibitors; 390,000 tested, 0.16% active; AID 504648; note: % is set by controls: 0 for no effect and ±100 for the full control effect
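Cytotoxicity counterscreen: CellTiter-Fluor fluorescence was measured in A549 ARE_Fluc cells after 18-24 h of compound exposure in a concentration series. The subsequent BugLite luminescent read reports ARE-luciferase activity.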
Nrf2 ARE act: activates Nrf2 signaling. AREc32 ARE-luciferase reporter (MCF7-derived line), luminescence, 24 h. Potency, µM (titrated, usually from 46.1 µM), inactives show at the top dose activation, usual class: activators. 410,000 tested, 0.31% active. AID 624171; note: % of control where 0% means no effect; nearly all actives have a fitted effect of over 65% in size
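ARE-driven firefly luciferase activity in AREc32 cells measured after a 24 hr compound exposure at 37 deg C, using Steady-Glo reagent and a 30 min room-temperature hold.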
Nrf2 block: blocks Nrf2 signaling | 360,000 tested, 2.1% active | AID 504444 | A549 ARE-Fluc reporter, luciferase luminescence, 18-24 h | Potency, µM (highest dose often 46 µM), for inactives: at the top dose activity change, negative = inhibition, most hits filed as inhibitors; note: % is set by controls: 0 for no effect and ±100 for the full control effect; nearly all actives have a fitted effect of over 60% in size
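Two sequential reads on A549 ARE_Fluc cells exposed to compound for 18-24 h: a CellTiter-Fluor fluorescence read for viability, then a luciferase luminescence read for Nrf2/ARE activity.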
* = called active by the depositor; ? = inconclusive; . = no result shown; [ ] = another dose, or the depositor's remark. Calls come from the whole dose curve; as a rule, active = well fitted curve in the direction sought with a large enough effect; inconclusive = small, poorly fitted or top-dose-only effect, or another doubt; inactive = no such curve, though single readings can be large; an effect the other way counts as inactive or inconclusive. Potency is the fitted concentration of half-maximal effect.

SMILES	rTrxR1 inhibitor	TrxR1 substrate	GALK inh	A549 viability	Nrf2 ARE act	Nrf2 block
CCn1c(=O)c([N+](=O)[O-])c(Cl)c2ccccc21	2.5µM*	5%	-3%	-8%	10%	?
COc1cc(CNCCSc2nnnn2C)cc(Br)c1OCc1ccccc1F	-1%	-10%	3%	1%	-1%	-8%
O=C(NCCC1CCCCN1S(=O)(=O)c1ccc(F)cc1)C(=O)NCc1ccncc1 (stereo not given)	13%	6%	.	5%	-2%	12µM*
C=CCN1C(c2cccc(C(F)(F)F)c2)=CS/C1=C(\C#N)c1nnc(N2CCOCC2)n1-c1ccccc1	.	.	.	.	0%	.
COc1cccc(C(=O)C(CCC#N)c2ccccc2)c1 (stereo not given)	.	.	.	.	2%	.
CCN1/C(=C/C(C)=C/c2sc3ccccc3[n+]2CC)Sc2ccccc21	17%[57.1 µM]	-5%[57.1 µM]	11%	21µM*	-2%	8.2µM*
CCN1c2ccccc2-c2nc(SCC(=O)Nc3cc(C)c(Cl)cc3OC)ncc2S1(=O)=O	21%[57.1 µM]	1%[57.1 µM]	.	-1%	4%	0%
Cc1ccc(OCC(=O)Nc2cc(-c3cccc(C)c3)nn2-c2ccccc2)cc1	29%[57.1 µM]	1%[57.1 µM]	.	9%	1%	.
CCCOc1ccc(C2C(C(=O)c3cc4ccccc4o3)=C(O)C(=O)N2c2cc(C)on2)cc1 (stereo not given)	-13%	-7%	-2%	21µM*	0%	?
CCCN(CCC)S(=O)(=O)c1ccc(C(=O)Nc2nnc(CSC)o2)cc1	8%[57.1 µM]	10%[57.1 µM]	0%	-18%	0%	9.2µM*
CCCn1c(N)c(C(=O)CSc2nnc(Cc3cccs3)n2C2CC2)c(=O)n(C)c1=O	16%	4%	.	-4%	3%	12µM*
O=C(C1CCC(CNS(=O)(=O)c2cccs2)CC1)N1CCN(c2ccc(Cl)cc2)CC1 (stereo not given)	7%	-7%	-3%	?	7%	8.2µM*
CS(=O)(=O)c1ccccc1-c1nnc(NC(=O)c2ccc(S(=O)(=O)N3CCCC3)cc2)o1	-8%	-8%	.	1%	-1%	-5%
O=C(CCSCc1ccccc1Cl)NCCc1ccccc1	15%[57.1 µM]	1%[57.1 µM]	.	10%	1%	.
COc1cccc2c1C(=O)c1c(O)c3c(c(O)c1C2=O)C[C@@](O)(C(=O)CO)C[C@@H]3O[C@H]1C[C@H](N)[C@H](O)[C@H](C)O1	12%	2%	.	-22%	-2%	?
CCN(CC)/C(Sc1ccccc1)=C(\C(Cl)=C(Cl)Cl)[N+](=O)[O-]	?	4%[57.1 µM]	-2%	-1%	5%	-3%
CCOC(=O)N1CCc2c(sc3c2c(=O)n(-c2ccccc2C(F)(F)F)c(=O)n3Cc2ccccc2C)C1	9%	-7%	.	-3%	0%	?
Cn1c(=O)n(C)c2cc(NS(=O)(=O)c3ccccc3)c(NCc3ccccc3)cc21	4%[57.1 µM]	3%[57.1 µM]	.	2%	13µM*	?
O=C(CNc1cccc(S(=O)(=O)N2CCCC2)c1)Nc1ccc(C(F)(F)F)cc1	-12%	-19%	.	-12%	0%	23µM*
COCCn1c(SCC(=O)c2ccc3c(c2)OCCO3)nnc1-c1ccoc1C	45µM*	-5%	-2%	-5%	0%	-9%
Cc1ccc(S(=O)(=O)N2CCN(C(=O)CSC3CCCC3)CC2)c(C)c1	13%	-1%	-1%	-12%	-1%	26µM*
COc1ccc(CNC(=O)Cn2c(=O)oc3cc(S(=O)(=O)NCc4ccccc4)ccc32)cc1	19%[57.1 µM]	3%[57.1 µM]	.	4%	0%	.
CC(C)C(=O)Nc1cccc(S(=O)(=O)c2cccc(NC(=O)C(C)C)c2)c1	14%	-1%	-3%	-17%	2%	21µM*
CC(=O)c1ccc(-n2nnnc2SCC(=O)Nc2cccc(NC(=O)c3ccco3)c2)cc1	1%	-7%	-3%	-13%	7%	23µM*
COC(=O)C1=C(N)Oc2cc(C)n(CC3CCCO3)c(=O)c2C1c1ccc(Cl)c(Cl)c1 (stereo not given)	9%[57.1 µM]	-4%[57.1 µM]	-1%	-22%	0%	21µM*
SMILES	rTrxR1 inhibitor	TrxR1 substrate	GALK inh	A549 viability	Nrf2 ARE act	Nrf2 block
CCN(C1CCCCC1)S(=O)(=O)c1ccc(S(=O)(=O)NCc2ccncc2)cc1	6%	4%	-3%	-2%	-1%	8.2µM*
Cc1cc2c(s1)c1cnn(Cc3c(F)c(F)c(C)c(F)c3F)c(=O)c1n2C	.	.	.	-4%	.	10%
COc1cccc(/C=N/N2CCN(c3ccncc3S(=O)(=O)N3CCCCC3)CC2)c1	1%	-10%	.	0%	-1%	-22%
COc1ccc(/C(C)=N/NC(=O)c2cc(-c3cccnc3)nc3ccccc23)cc1	22%	7%	0%	-1%	2%	-2%
CC(=O)c1c(C)[nH]c(C(=O)OCC(=O)N2CCN(S(=O)(=O)c3ccc(C)cc3)CC2)c1C	-16%	-6%	.	-4%	0%	16µM*
CCC(O)CNC(=O)NC(=C(Cl)Cl)c1ccc(C)c(F)c1 (stereo not given)	0%	2%	-1%	-14%	?	18µM*
Cc1cc(-c2ccccc2)nc2[n+]1CCN2C	2%	36%	3%	-15%	0%	5.2µM*
COc1ccccc1NC(=O)c1c(NCc2ccc(C)o2)sc2c1CCCCC2	14µM*	2%[57.1 µM]	.	-1%	?	.
CCN1CCN(C(=O)Cn2ncc3c4ccccc4n(Cc4ccccc4)c3c2=O)CC1	-3%	3%	.	-10%	1%	1%
COc1ccc(C(=O)Nc2nc(-c3ccc([N+](=O)[O-])cc3)c(-c3ccccc3)s2)cc1	-2%	-9%	.	-29%	0%	13µM*
CC(=O)N=c1sc2nc3ccccc3nc2n1N(C(C)=O)C(C)=O	40µM*	10%	-2%	?	0%	?
COc1ccccc1N1CCN(C(=O)c2c3c(nc4ccccc24)C(=O)N(C2CCCCC2)C3)CC1	0%[57.1 µM]	-2%[57.1 µM]	.	2%	3%	26%
Fc1ccc(-c2noc3ncnc(NCCc4ccc(Cl)cc4)c23)cc1	12%	-6%	.	2%	-1%	?
O=C(CCNc1cc(Cl)cc(Cl)c1)c1cccs1	28µM*	3%	5%	7%	6.3µM*	9%
O=C1CCCN1c1ccc(S(=O)(=O)Oc2ccc(Cl)cc2)cc1[N+](=O)[O-]	5%	-8%	-7%	?	0%	7.3µM*
O=C(/C=C/c1ccco1)c1ccc(O)cc1	.	.	-2%	.	.	.
Cc1oc2c(c1C(=O)NCc1cccnc1)C(=O)c1ccccc1C2=O	27%	0%	0%	2.6µM*	-5%	5.2µM*
O=S1(=O)C2CC3C=CC2(O3)C(OCc2ccc(Cl)c(Cl)c2)C(Cc2ccccc2)N1Cc1ccc(Cl)c(Cl)c1 (stereo not given)	-3%	0%	.	4%	.	-7%
CC(=O)OCC(NC(=O)C(C)NC(=O)OC(C)(C)C)C1OC(n2cc(F)c(=O)[nH]c2=O)C(OC(C)=O)C1OC(C)=O (stereo not given)	9%	-1%	.	-1%	.	-3%
COC(=O)C(NNc1ccccc1C)(NC(=O)c1ccc(F)cc1)C(F)(F)F (stereo not given)	28µM*	-1%	-2%	-5%	3%	-24%
Cc1ccc(NCc2ccc(O)c3ncccc23)cc1C	2µM*	5%	0%	-6%	0%	3%
